Unmarked numbers belong to inactive results. Results filed as inconclusive are left out. The source made the active and inactive calls. Unless noted, calls come from the whole dose curve; as a rule, active = well fitted curve in the direction sought with a large enough effect; inconclusive = small, poorly fitted or top-dose-only effect, or another doubt; inactive = no such curve, though single readings can be large; an effect the other way counts as inactive or inconclusive.
Legend:
[1] = target: Lysosomal acid glucosylceramidase (Homo sapiens) (UniProt P04062); assay: Glucocerebrosidase-p2 (AID 348; in the data active = potency below about 10 µM; note: potency is the fitted concentration of half-maximal effect); conditions: purified GBA, blue fluorogenic substrate, 40 min
Lysosomal acid glucosylceramidase (Homo sapiens), sequence (P04062 whole entry, looked up): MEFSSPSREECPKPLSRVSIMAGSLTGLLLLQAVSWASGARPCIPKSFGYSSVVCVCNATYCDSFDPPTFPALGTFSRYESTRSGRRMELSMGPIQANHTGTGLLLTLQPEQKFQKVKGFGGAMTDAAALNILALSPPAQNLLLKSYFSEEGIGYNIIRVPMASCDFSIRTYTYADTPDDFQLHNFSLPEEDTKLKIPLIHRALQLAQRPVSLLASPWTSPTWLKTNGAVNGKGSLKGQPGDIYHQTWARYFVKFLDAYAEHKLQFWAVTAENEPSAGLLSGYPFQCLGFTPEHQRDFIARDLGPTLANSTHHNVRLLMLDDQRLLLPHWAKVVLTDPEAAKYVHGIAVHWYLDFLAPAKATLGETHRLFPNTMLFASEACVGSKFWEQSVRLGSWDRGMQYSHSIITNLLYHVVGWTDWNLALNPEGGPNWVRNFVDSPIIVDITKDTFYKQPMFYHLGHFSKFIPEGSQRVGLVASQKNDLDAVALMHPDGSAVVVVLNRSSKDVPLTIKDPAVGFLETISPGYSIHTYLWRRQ
Summary of the method: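 Compounds titrated from 0.6 nM upwards against 0.2 nM enzyme in pH 5.9 citric acid/KH2PO4, taurocholate, tween-20; blue fluorogenic substrate 80 uM, 40 min room temperature, stopped and read Ex 365/Em 440 for AC50.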

[2] = AP1 Signaling Pathway (AID 357; active = well fitted curve in either direction with a large enough effect, not every such curve was filed as active; note: % is set by controls: 0 for no effect and ±100 for the full control effect); conditions: ME-180 AP-1-bla reporter, EGF-induced, beta-lactamase ratio, 5 h; at 7.69 µM (top of the series) unless noted
Summary of the method: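 AP-1-bla ME-180 cells with beta-lactamase reporter under AP-1 response element, stimulated with EC50 EGF; compounds titrated, 5 hours at 37 degrees Celsius. CCF4 read at 460/530 nm ratio; positive and negative modulators judged by AC50.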

[3] = target: Cytochrome P450 1A2 (Homo sapiens) (UniProt P05177); assay: p450-cyp1a2 (AID 410; calls by dose curve; note: potency is the fitted concentration of half-maximal effect); conditions: recombinant CYP1A2, luciferin-ME demethylation, luminescence; series mostly up to 57 µM
Cytochrome P450 1A2 (Homo sapiens), sequence (P05177 whole entry, looked up): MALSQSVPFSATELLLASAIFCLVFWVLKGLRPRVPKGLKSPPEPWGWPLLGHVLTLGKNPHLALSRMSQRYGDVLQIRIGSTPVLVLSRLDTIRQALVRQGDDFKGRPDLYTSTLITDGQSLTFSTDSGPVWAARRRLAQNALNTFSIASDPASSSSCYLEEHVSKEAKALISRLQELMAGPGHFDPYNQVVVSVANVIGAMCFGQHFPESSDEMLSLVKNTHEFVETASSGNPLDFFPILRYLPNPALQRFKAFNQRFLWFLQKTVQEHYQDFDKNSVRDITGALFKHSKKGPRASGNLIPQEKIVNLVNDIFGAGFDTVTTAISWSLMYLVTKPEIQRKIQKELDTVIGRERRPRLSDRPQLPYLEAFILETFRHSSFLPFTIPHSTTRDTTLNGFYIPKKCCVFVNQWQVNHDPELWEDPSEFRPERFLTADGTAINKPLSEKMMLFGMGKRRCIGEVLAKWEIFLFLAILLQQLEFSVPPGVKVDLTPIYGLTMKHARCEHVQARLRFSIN
Summary of the method: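 Human CYP1A2 (20nM) demethylated Luciferin-ME at its Km (100uM) in 100mM KPO4. After 10 min compound preincubation, NADPH regeneration ran the reaction 60 min at room temperature. Luciferin was read by luminescence, normalized to 57 uM furafylline.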

[4] = Stat Signaling Pathway (AID 446; active = well fitted curve in either direction with a large enough effect, not every such curve was filed as active;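 note: ME-180 cervical cancer cells given 40 pM IL-6 alongside compound; SIE-controlled beta-lactamase reporter measured as 460/530 nm FRET emission ratio; % is set by controls: 0 for no effect and ±100 for the full control effect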); conditions: ME-180 SIE beta-lactamase reporter, IL-6 stimulated, 5 h; at 7.69 µM (top of the series) unless noted
Summary of the method: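 ME-180 cells carrying a SIE-driven beta-lactamase reporter are stimulated with 40 pM IL-6 for 5 h at 37C in the presence of compound. The 460/530 nm FRET substrate ratio is read after 2.5 h at RT. Data are normalised to 300 pM IL-6 and to 125 nM JAK inhibitor controls.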

[5] = target: Glucocorticoid receptor (Homo sapiens) (UniProt P04150); assay: GR-GFP Redistribution (AID 450;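 active = compounds whose dose series gives a full or clear partial fitted curve of increased nuclear translocation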; note: potency is the fitted concentration of half-maximal effect); conditions: U2OS GR-GFP nuclear translocation, laser cytometry, 2 h
Glucocorticoid receptor (Homo sapiens), sequence (P04150 whole entry, looked up, the tested form may be a part): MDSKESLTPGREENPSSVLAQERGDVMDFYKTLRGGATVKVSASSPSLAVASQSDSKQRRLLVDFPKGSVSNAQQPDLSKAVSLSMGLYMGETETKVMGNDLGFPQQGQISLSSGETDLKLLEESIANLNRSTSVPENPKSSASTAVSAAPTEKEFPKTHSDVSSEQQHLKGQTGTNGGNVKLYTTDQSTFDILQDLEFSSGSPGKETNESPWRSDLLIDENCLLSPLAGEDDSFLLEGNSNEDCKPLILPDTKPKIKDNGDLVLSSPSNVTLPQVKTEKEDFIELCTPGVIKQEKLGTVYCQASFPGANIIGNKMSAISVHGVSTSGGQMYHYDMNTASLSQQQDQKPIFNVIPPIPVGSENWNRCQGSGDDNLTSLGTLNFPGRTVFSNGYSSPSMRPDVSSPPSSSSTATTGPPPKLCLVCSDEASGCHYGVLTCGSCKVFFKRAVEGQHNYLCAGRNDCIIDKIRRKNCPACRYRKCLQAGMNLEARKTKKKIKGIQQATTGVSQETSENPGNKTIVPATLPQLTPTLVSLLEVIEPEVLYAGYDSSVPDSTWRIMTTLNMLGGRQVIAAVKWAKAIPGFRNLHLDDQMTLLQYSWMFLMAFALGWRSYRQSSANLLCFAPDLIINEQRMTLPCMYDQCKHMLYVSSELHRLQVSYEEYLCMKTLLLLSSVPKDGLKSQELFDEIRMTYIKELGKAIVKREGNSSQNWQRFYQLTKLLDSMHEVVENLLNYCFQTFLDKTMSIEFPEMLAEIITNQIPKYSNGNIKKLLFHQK

[6] = target: Glucocorticoid receptor (Homo sapiens) (UniProt P04150); assay: GR-EFC Redistribution (AID 451; calls by dose curve; note: potency is the fitted concentration of half-maximal effect); conditions: CHO-K1 GR-EFC translocation, beta-gal luminescence, 2 h
Summary of the method: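 Translocation of GR-ED fusion to nuclear EA restores b-gal, read by luminescence after 1 h room-temperature detection. Engineered CHO-K1 biosensor cells, 1,000/well, exposed 2 h at 37 C to titrations up to 46 uM final.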

[7] = target: Mitogen-activated protein kinase 10 (Mus musculus) (UniProt Q61831); assay: JNK3 AlphaScreen Assay (AID 530; active = well fitted curve in either direction with a large enough effect, not every such curve was filed as active;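 note: kinase came from lysate of stimulated human HepG2 cells; signal reports phosphorylation of biotinylated GST-cJun 1-79 at Ser73 with 10 µM ATP; % is set by controls: 0 for no effect and ±100 for the full control effect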); conditions: JNK3 lysate, c-Jun phosphorylation; series mostly up to 57.1 µM
Summary of the method: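 Room-temperature AlphaScreen kinase assay; pre-activated HepG2 lysate as JNK3 source, biotin-GST-cJun(1-79) substrate, 10 uM ATP, compound 15 min preincubation.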

[8] = target: 3',5'-cyclic-AMP phosphodiesterase 4B (Homo sapiens) (UniProt Q07343); assay: qHTS Assay for Inhibitors of PDE-IV (AID 607; active = well fitted activation curve with a large enough effect in the main read-out, with a control signal flat, not every such curve was filed as active; note: % of control where 0% means no effect); conditions: HEK293 ACTOne CNG channel cells, membrane potential fluorescence; series mostly up to 22.9 µM
3',5'-cyclic-AMP phosphodiesterase 4B (Homo sapiens), sequence (Q07343 whole entry, looked up): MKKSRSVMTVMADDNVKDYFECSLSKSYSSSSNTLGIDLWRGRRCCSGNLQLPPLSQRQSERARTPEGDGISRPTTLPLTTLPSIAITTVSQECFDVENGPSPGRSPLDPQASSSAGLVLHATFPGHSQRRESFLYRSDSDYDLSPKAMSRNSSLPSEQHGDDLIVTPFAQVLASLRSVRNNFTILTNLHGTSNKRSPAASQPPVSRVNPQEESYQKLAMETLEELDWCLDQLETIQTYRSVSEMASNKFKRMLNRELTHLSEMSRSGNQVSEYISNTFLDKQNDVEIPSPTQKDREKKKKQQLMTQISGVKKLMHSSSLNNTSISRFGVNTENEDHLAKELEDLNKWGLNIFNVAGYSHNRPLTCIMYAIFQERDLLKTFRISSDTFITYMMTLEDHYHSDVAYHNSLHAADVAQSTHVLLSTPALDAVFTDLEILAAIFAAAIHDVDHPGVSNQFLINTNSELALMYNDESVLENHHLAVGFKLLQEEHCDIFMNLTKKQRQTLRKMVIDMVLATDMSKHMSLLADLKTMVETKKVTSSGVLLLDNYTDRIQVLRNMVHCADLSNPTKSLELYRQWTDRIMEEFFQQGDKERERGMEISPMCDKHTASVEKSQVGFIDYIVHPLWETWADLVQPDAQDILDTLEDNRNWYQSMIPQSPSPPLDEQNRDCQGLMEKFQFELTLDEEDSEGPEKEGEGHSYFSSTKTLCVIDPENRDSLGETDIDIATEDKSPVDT
Summary of the method: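 HEK293 ACTOne cells with CNG channel (1000/well), endogenous PDE4; membrane potential dye, compounds up to 22.9 uM final. Fluorescence Ex 535/Em 590; RO 20-1724 (100 uM final) as reference.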

[9] = target: Dual specificity protein kinase CLK4 (Homo sapiens) (UniProt Q9HAZ1); assay: qHTS Assay for Inhibitors of CDC-like Kinase 4 (Kinase-Glo Assay) (AID 1770); conditions: recombinant Clk4, Kinase-Glo ATP depletion luminescence; series mostly up to 66.7 µM; note: nearly all actives have a fitted effect of over 65% in size; note: potency is the fitted concentration of half-maximal effect
Dual specificity protein kinase CLK4 (Homo sapiens), sequence (Q9HAZ1 whole entry, looked up): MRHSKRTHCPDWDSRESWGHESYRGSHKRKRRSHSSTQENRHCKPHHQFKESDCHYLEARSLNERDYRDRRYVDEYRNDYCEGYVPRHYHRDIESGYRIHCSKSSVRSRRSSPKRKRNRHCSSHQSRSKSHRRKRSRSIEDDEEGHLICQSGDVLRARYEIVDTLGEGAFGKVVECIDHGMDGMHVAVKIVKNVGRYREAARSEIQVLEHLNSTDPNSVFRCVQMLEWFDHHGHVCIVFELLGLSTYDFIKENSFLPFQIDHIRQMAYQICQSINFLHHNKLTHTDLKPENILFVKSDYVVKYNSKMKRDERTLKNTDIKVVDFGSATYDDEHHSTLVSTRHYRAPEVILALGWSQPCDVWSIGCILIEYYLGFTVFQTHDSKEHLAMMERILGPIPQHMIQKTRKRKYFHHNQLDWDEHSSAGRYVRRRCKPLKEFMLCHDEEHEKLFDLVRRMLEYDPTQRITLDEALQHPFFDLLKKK
Summary of the method: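 Inhibition was judged from remaining ATP, measured by Ultra-Glo luciferase bioluminescence after Clk4 (25 nM) had acted on RS peptide at 1 uM ATP for 4.5 hours, room temperature.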

[10] = target: Ubiquitin carboxyl-terminal hydrolase 1 (Homo sapiens) (UniProt O94782); assay: Inhibitors of USP1/UAF1: Pilot qHTS (AID 504865); conditions: purified USP1/UAF1, Ub-rhodamine cleavage fluorescence; series mostly up to 54.9 µM; note: nearly all actives have a fitted effect of over 35% in size; note: potency is the fitted concentration of half-maximal effect
Ubiquitin carboxyl-terminal hydrolase 1 (Homo sapiens), sequence (O94782 whole entry, looked up): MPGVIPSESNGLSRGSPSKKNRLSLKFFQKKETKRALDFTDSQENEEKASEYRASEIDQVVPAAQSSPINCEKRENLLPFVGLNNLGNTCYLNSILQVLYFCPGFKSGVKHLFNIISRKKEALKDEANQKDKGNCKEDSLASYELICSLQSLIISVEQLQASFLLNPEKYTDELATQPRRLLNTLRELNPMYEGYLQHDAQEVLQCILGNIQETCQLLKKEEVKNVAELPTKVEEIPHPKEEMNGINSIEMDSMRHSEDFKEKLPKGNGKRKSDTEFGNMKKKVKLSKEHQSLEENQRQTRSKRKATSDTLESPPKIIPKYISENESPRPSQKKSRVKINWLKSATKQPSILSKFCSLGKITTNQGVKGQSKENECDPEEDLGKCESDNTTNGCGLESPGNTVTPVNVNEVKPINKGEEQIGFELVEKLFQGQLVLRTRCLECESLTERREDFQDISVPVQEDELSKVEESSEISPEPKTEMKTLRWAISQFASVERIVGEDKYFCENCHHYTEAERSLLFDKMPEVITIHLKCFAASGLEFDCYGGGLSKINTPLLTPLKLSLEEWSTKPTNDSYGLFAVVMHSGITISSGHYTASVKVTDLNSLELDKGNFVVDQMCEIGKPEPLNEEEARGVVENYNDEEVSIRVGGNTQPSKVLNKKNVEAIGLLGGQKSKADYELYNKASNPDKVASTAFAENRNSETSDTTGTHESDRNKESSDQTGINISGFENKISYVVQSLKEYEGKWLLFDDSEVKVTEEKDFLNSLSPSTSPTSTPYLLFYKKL
Summary of the method: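 Kinetic fluorescence assay: 1nM USP1/UAF1, 15 min compound preincubation, then 150nM Ub-Rho; 480/540 nm.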

[11] = Primary qHTS for small molecule stabilizers of the endoplasmic reticulum resident proteome: Secreted ER Calcium Modulated Protein (SERCaMP) assay (AID 1508630); conditions: SH-SY5Y GLuc-SERCaMP (Gaussia luciferase released on ER calcium loss) secretion, thapsigargin, luminescence; series mostly up to 38.4 µM; note: % is set by controls: 0 for no effect and ±100 for the full control effect
Summary of the method: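 GLuc-SERCaMP-expressing SH-SY5Y cells, pretreated 16 h with compound, are challenged with thapsigargin to empty ER calcium stores; after 4 h, coelenterazine is added directly to the medium and luminescence is imaged.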

[12] = NFAT Signaling Pathway (AID 444; active = well fitted curve in either direction with a large enough effect, not every such curve was filed as active); conditions: Jurkat NFAT-bla M1, carbachol, beta-lactamase ratio, 5 h; at 7.69 µM (top of the series) unless noted
Summary of the method: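 Read-out: CCF4 FRET ratio (460 nm/530 nm) after 1 h RT dye loading, used for %activity and AC50 from titration series. Cells: Jurkat NFAT-β-lactamase/M1 line, treated with compound plus 1 uM carbachol for 5 h, 37 °C.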

[13] = target: Cytochrome P450 3A4 (Homo sapiens) (UniProt P08684); assay: qHTS Assay for Inhibitors and Substrates of Cytochrome P450 3A4 (AID 884); conditions: recombinant CYP3A4, Luciferin-PPXE luminescence; series mostly up to 57.1 µM; note: potency is the fitted concentration of half-maximal effect; nearly all actives have a fitted effect of over 50% in size
Cytochrome P450 3A4 (Homo sapiens), sequence (P08684 whole entry, looked up): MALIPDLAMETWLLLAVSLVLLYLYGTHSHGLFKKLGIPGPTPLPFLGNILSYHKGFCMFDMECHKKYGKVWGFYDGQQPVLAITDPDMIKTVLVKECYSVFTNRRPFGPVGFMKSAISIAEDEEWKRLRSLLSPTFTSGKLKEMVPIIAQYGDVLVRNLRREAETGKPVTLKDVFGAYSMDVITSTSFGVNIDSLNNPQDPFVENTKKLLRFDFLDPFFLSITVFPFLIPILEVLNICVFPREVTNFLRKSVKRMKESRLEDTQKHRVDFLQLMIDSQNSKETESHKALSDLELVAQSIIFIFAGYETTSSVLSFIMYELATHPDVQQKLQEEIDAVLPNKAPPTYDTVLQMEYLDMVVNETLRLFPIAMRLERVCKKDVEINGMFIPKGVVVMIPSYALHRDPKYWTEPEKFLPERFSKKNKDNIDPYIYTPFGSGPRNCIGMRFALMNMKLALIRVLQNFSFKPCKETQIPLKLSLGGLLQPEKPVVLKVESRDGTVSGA
Summary of the method: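 20 nM human CYP3A4 with 25 uM Luciferin-PPXE (at KM) in 200 mM KPO4, preincubated 10 min with compound; NADPH regeneration started a 60 min RT reaction. Luciferin detected by luminescence, normalized to 57 uM ketoconazole as full inhibition.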

[14] = target: Cytochrome P450 3A4 (Homo sapiens) (UniProt P08684); assay: qHTS Assay for Activators of Cytochrome P450 3A4 (AID 885); conditions: recombinant CYP3A4, Luciferin-PPXE luminescence, 60 min; series mostly up to 57.1 µM; note: nearly all actives have a fitted effect of over 65% in size
Summary of the method: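 Human CYP3A4 (20 nM) with Luciferin-PPXE at 25 uM (its KM) in 200 mM KPO4; 10 min compound preincubation, then NADPH regeneration and 60 min reaction at RT. Luciferin read by luminescence; normalized to 57 uM ketoconazole full inhibition.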

[15] = target: Dual specificity protein kinase CLK4 (Homo sapiens) (UniProt Q9HAZ1); assay: qHTS Assay for Inhibitors of CDC-like Kinase 4 (ADP-FP Assay) (AID 1795); conditions: Transcreener ADP fluorescence polarization; series mostly up to 50 µM; note: nearly all actives have a fitted effect of over 60% in size; note: potency is the fitted concentration of half-maximal effect
Summary of the method: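 Inhibition of ADP formation by 6.25 nM Clk4 is measured using 1 uM ATP and 100 uM RS repeat peptide over one hour. Produced ADP displaces a fluorescent tracer from antibody, lowering polarization.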

[16] = target: Cytochrome P450 2C19 (Homo sapiens) (UniProt P33261); assay: qHTS Assay for Inhibitors and Substrates of Cytochrome P450 2C19 (AID 899); conditions: recombinant CYP2C19, luciferin-H EGE luminescence; series mostly up to 57.1 µM; note: potency is the fitted concentration of half-maximal effect; nearly all actives have a fitted effect of over 60% in size
Summary of the method: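 Reactions contain 5nM enzyme, 10uM Luciferin-H EGE (KM) and 50mM KPO4; compound preincubates 10 min at 37C, NADPH regeneration starts turnover for 60 min. Luminescence after detection reagent gives activity.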

[17] = target: Cytochrome P450 2C9 (Homo sapiens) (UniProt P11712); assay: qHTS Assay for Inhibitors and Substrates of Cytochrome P450 2C9 (AID 883); conditions: recombinant CYP2C9, luciferin-H luminescence, 60 min; series mostly up to 57.1 µM; note: % is set by controls: 0 for no effect and ±100 for the full control effect; nearly all actives have a fitted effect of over 60% in size
Cytochrome P450 2C9 (Homo sapiens), sequence (P11712 whole entry, looked up): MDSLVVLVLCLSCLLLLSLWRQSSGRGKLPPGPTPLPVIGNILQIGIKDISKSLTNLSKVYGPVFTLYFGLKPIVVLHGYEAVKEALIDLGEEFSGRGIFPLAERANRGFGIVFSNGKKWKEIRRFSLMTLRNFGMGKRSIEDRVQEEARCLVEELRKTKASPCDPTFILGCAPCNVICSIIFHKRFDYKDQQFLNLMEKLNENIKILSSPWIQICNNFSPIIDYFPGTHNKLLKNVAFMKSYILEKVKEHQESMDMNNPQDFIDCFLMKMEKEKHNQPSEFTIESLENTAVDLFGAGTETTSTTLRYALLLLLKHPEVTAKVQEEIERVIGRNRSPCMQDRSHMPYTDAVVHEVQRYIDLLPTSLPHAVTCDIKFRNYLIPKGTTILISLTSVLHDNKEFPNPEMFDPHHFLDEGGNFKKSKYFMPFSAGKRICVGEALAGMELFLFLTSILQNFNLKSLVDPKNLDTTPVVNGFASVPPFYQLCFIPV
Summary of the method: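 Turnover of Luciferin-H (100uM, KM) by 10nM human CYP2C9 was measured over 60 min at 37C with NADPH regeneration; inhibitors and some substrates reduce luminescence. Data normalized to sulphaphenazole 57uM.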

[18] = target: Cytochrome P450 2D6 (Homo sapiens) (UniProt P10635); assay: qHTS Assay for Inhibitors and Substrates of Cytochrome P450 2D6 (AID 891); conditions: recombinant CYP2D6, luciferin-ME EGE luminescence; series mostly up to 57.1 µM; note: potency is the fitted concentration of half-maximal effect; nearly all actives have a fitted effect of over 60% in size
Summary of the method: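 Human CYP2D6 (5 nM) with 30 uM Luciferin-ME EGE (at Km) in 100 mM KPO4, compound preincubated 10 min, then NADPH regeneration system for 60 min at room temperature. Luciferin read by luminescence; normalized to 1.43 uM quinidine.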

[19] = qHTS Assay for Identification of Small Molecule Agonists for Hypoxia Response Element Signaling Pathway (AID 914; active = well fitted activation curve with a large enough effect in the signal ratio, with a control signal flat, not every such curve was filed as active; the % refers to the signal ratio; note: % of control where 0% means no effect); conditions: ME-180 (cervical carcinoma) HRE-bla reporter, beta-lactamase ratio, CoCl2, 17 h; activation: stronger effect = higher value
Summary of the method: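 A beta-lactamase reporter under hypoxia response element control in ME-180 cells served as the system. Compound titrations plus EC50 CoCl2 ran 17 h at 37 degrees Celsius; AC50 values were fitted from %Activity.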

N#Cc1cccc(-c2ccc3ncnc(NC4CCNCC4)c3c2)c1
Potency [1]: > 11.4 µM | activity change, negative = inhibition [2]: -6.77% | Potency [3]: 15.8 µM (active) | activity, negative = inhibition [4]: -3.89% | Potency [5]: > 46 µM | Potency [6]: > 46 µM | Potency [7]: inactive | Potency [8]: inactive | Potency [9]: 12.6 µM (active) | Potency [10]: inactive | outcome [11]: inactive

c1ccc2c(N3CCOCC3)nc(-c3ccoc3)nc2c1
Potency [1]: > 11.4 µM | activity change, negative = inhibition [2]: -5.2% | Potency [3]: 1.26 µM (active) | activity change, negative = inhibition [12]: 12.4% | Potency [5]: > 46 µM | Potency [6]: > 46 µM | Potency [7]: inactive | Potency [13]: 6.31 µM (active) | Potency [14]: inactive | Potency [9]: inactive | Potency [15]: 14.1 µM (active) | Potency [10]: inactive | outcome [11]: inactive

Cn1c(=O)c(-c2ccc(Cl)cc2)nc2cnc(N3CCNCC3)nc21
Potency [1]: > 11.4 µM | activity change, negative = inhibition [12]: 204% [activator] (active) | Potency [5]: > 9.22 µM | Potency [6]: > 46 µM | Potency [7]: inactive | Potency [8]: inactive | Potency [14]: inactive | Potency [9]: inactive | Potency [15]: inactive | Potency [10]: inactive | outcome [11]: inactive

Cn1c(=O)c(-c2ccccc2)nc2cnc(OCc3ccccc3)nc21
Potency [1]: > 11.4 µM | activity change, negative = inhibition [2]: -1.1% | Potency [3]: 1.58 µM (active) | activity change, negative = inhibition [12]: 4.72% | activity, negative = inhibition [4]: -3.56% | Potency [5]: > 9.22 µM | Potency [6]: > 46 µM | Potency [7]: inactive | Potency [8]: inactive | Potency [14]: inactive | Potency [9]: inactive | Potency [10]: inactive | outcome [11]: inactive

Cc1noc(C)c1-c1nc(NCc2ccccc2)c2ccccc2n1
Potency [1]: > 11.4 µM | activity change, negative = inhibition [2]: -3.06% | activity, negative = inhibition [4]: -4.57% | Potency [5]: > 46 µM | Potency [6]: > 46 µM | Potency [9]: inactive | Potency [15]: inactive | Potency [10]: 6.31 µM (active) | outcome [11]: inactive

Cc1noc(C)c1-c1nc(NCCN2CCOCC2)c2ccccc2n1
activity change, negative = inhibition [2]: -2.23% | Potency [3]: 2.51 µM (active) | activity, negative = inhibition [4]: -0.501% | Potency [5]: > 46 µM | Potency [6]: > 46 µM | Potency [7]: inactive | Potency [8]: inactive | Potency [14]: inactive | Potency [16]: 7.94 µM (active) | Potency [9]: inactive | Potency [15]: inactive | Potency [10]: inactive | outcome [11]: inactive

CC(=O)NCCNc1nc(-c2ccccc2C)nc2ccccc12
Potency [1]: > 11.4 µM | activity change, negative = inhibition [2]: 7.34% | Potency [3]: 6.31 µM (active) | activity change, negative = inhibition [12]: -9.21% | activity, negative = inhibition [4]: 7.37% | Potency [5]: > 46 µM | Potency [6]: > 46 µM | Potency [7]: inactive | activity change, negative = inhibition [17]: 46.4% [at 2.29 µM] | Potency [13]: 5.01 µM (active) | Potency [14]: inactive | Potency [18]: 5.01 µM (active) | activation [19]: -1% | Potency [9]: 22.4 µM (active) | Potency [10]: inactive | outcome [11]: inactive

Reference: PubChem BioAssay (NCATS)
